The list shows a part of the results. Activity calls are given as the source filed them. Rule as the data show it: active = IC50 below about 80 µM; inactive = the rest.
assay: fluorescent counter-screen in isolated mitochondria, dose response, counter-screen for MPTP inhibitor project, biochemical, fluorescence, uHTS hits (AID 651564); conditions: isolated mitochondria counterscreen, fluorescence read-out

SMILES	IC50
O=Cc1cn(Cc2ccc(F)cc2Cl)c2ccccc12	22.6 µM (active)
COc1ccc(C2NCc3ccc4c(c3-n3cccc32)OCO4)cc1OC (stereo not drawn)	> 80 µM (inactive)
CC(Cc1ccccc1)NCCC(c1ccccc1)c1ccccc1 (stereo not drawn)	18.7 µM (active)

Reference: PubChem BioAssay AID651564 (Sanford-Burnham Center for Chemical Genomics, 2012)
